The record followed here is PubChem BioAssay.

A number with no mark means an inactive call. No rule for the calls is given here.

The nature of the experiment: Pseudomonas biofilm growth suppression – PAO1 strain, BacTiter-Glo luminescence, LB-PBS, primary screen (AID 1144). Conditions: P. aeruginosa PAO1 biofilm, 12 h, higher = more signal.
Turning to `CC(C)C(O)C1C=CC2C(=O)NC(=O)C2N1Nc1ccccn1` (stereo unspecified), the z-score was -0.248.

For the compound `C=CCC(OC(C)=O)[C@@H]1[C@@H](N(Cc2cccc3ccccc23)C(=O)c2ccc(-c3ccccc3)cc2)c2cc(OCCCO)ccc2N1C(=O)Cc1ccc2ccccc2c1` (stereo partly specified), the z-score was 0.0777.

Consider `COc1cc(CO)cc(I)c1O[C@H]1C=C(C(=O)NCCO)C[C@@H]2O[C@H]12`, for which the z-score is -0.583.

Consider `CC(C)[Si](C#CCCc1ccccc1)(O[C@H](c1ccccc1)c1cn(Cc2ccccc2)nn1)C(C)C`, for which the z-score was -0.778.

Turning to `O=C1[C@H]2C=C(I)[C@H](C[C@@H]2c2ccccc2)[C@@]12CO2`, the z-score is 0.686.

Regarding `C=C(/C(=C/C[C@@H](OC(C)=O)c1cccc(OCCO)c1)c1cnc2ccccc2c1)C(C)C`, the z-score is -1.04.

As for `COCCOC(=O)N1C(=O)[C@@]2(c3cc(C#CCC(C(=O)OC)C(=O)OC)ccc31)[C@H](C(=O)Nc1nc3ccccc3s1)[C@H]1C(=O)O[C@H](c3ccccc3)[C@H](c3ccccc3)N1[C@@H]2c1ccc(OCCO)cc1`, the z-score is -0.00208.

Consider `C=CCNC(=O)[C@H]1[C@@H]2C(=O)O[C@@H](c3ccccc3)[C@@H](c3ccccc3)N2[C@@H](c2ccc(OCCO)cc2)[C@]12C(=O)Nc1ccccc12`, for which the z-score is -0.9.

`COC(=O)[C@@]1(Cc2ccc(F)cc2)[C@H]2c3cc(C(=O)N(C)C)n(CCc4ccc(O)c(O)c4)c3C[C@H]2CN1C(=O)c1ccccc1`: the z-score was -0.0598.

Turning to `C=CC[C@@]12N=C(c3ccc(OCCCO)cc3)O[C@@H]1c1ccccc1N(CCC)C2=O`, the z-score is -1.29.

For `O=C(NC1CC1)[C@@H]1c2ccccc2C(=O)N(Cc2ccc(OC(F)(F)F)cc2)[C@H]1c1ccc(CO)cc1`, the z-score is -1.32.

On to `COC(=O)[C@@]1(Cc2ccc(OC)cc2)[C@H]2c3cc(C(=O)N4CCCC4)n(Cc4ccc(C(F)(F)F)nc4)c3C[C@H]2CN1C(=O)c1ccccc1`, for which the z-score was 0.361.

For `CCC(CC)C(O)C1C=CC2C(=O)N(c3ccccc3)C(=O)C2N1Nc1ccccc1F` (stereo unspecified), the z-score was -0.615.

Consider `C=C(COC)C(=O)CC[C@@H](OC(C)=O)c1ccccc1OCCO`, for which the z-score is -0.787.

On to `[N-]=[N+]=Nc1ccccc1[C@@H]1OC(c2ccc(OCCCO)cc2)=N[C@]1(CCS(=O)(=O)c1ccccc1)C(=O)NCC(O)CO` (stereo partly specified), for which the z-score was -0.27.

For the compound `COCCCNC(=O)[C@@]1(Sc2ccc(C)cc2)CC(=O)N(Cc2ccccc2C(F)(F)F)[C@@H]1c1ccc(CO)cc1I`, the z-score is 0.86.

On to `COc1ccc([Si](C)(C)[C@H]2[C@H](CC(=O)N3Cc4ccccc4C[C@H]3CO)O[C@@]3(C(=O)N(C)c4ccccc43)[C@@H]2C)cc1`, for which the z-score was 0.458.

On to `CN1C(=O)C2C(C1=O)C1C=C(c3ccc(CO)cc3)C2C(C2CC2)N1C` (stereo unspecified), for which the z-score is 0.178.

As to `COCCCNC(=O)[C@@]1(CCS(=O)(=O)c2ccccc2)COC(c2ccc(OCCCO)cc2)=N1`, the z-score was 0.86.

Turning to `COC(=O)[C@@]1(Cc2ccc(F)cc2)[C@H]2c3cc(C(=O)N4CCCC4)n(Cc4cc(F)cc5c4OCOC5)c3C[C@H]2CN1C(=O)c1ccccc1`, the z-score was 0.403.

Turning to `O=C1C[C@@](C(=O)NCc2ccccc2)(c2ccc([N+](=O)[O-])cc2)[C@@H](c2ccc(CO)cc2)N1C1CCCCC1`, the z-score was -0.967.

Regarding `CCCCC(O)C1C=CC2C(=O)N(c3ccccc3)C(=O)C2N1Nc1ccc([N+](=O)[O-])cc1` (stereo unspecified), the z-score is -2.08.

As to `CC1CC/C=C\[C@H]2OC34C=CCN(C(C)(C)C)C(=O)[C@H]3N(CCCO)C(=O)[C@@H]4C2C(=O)O1` (stereo partly specified), the z-score was 1.08.

For `CCCCCC1=C2CNC(Cc3ccccc3)(C(=O)OC)C=C2C(C)C1=O` (stereo unspecified), the z-score is 0.949.

`CCOC(=O)C1=C[C@@H](C(C)(C)C)N(S(=O)(=O)c2ccc(C)cc2)[C@H]1c1ccc(C#N)cc1`: the z-score is 0.261.

Turning to `COc1ccc([Si](C)(C)[C@@H]2[C@@H](CC(=O)N(CCO)Cc3ccccc3)O[C@]3(C(=O)N(Cc4ccc(I)cc4)c4ccccc43)[C@H]2C)cc1`, the z-score was -0.129.

With `C=CCNC(=O)[C@H]1[C@@H]2C(=O)O[C@@H](c3ccccc3)[C@@H](c3ccccc3)N2[C@@H](c2ccccc2OCCO)[C@]12C(=O)N(C(=O)OCCOC)c1ccc(C#Cc3ccc(OC)cc3)cc12`, the z-score was -0.394.

In the case of `CCOC(=O)C[C@H]1[C@H](OC(=O)c2cc3ccccc3oc2=O)[C@@H](NC(=O)CC(C)C)c2cc(OCCCO)ccc2N1C(=O)Cc1ccc(OC)cc1`, the z-score was 1.19.

For the compound `O=C(NC1CC1)[C@@H]1c2ccccc2C(=O)N(CC23CC4CC(CC(C4)C2)C3)[C@H]1c1ccc(CO)cc1`, the z-score was -0.88.

In the case of `C=CCN1C(=O)[C@@]2(O[C@@H](CCn3cc([C@H](O)c4ccccc4)nn3)[C@H]([Si](C)(C)c3ccc(OC)cc3)[C@H]2C)c2cc(N3C(=O)c4cccc5cccc3c45)ccc21`, the z-score was -0.119.

Regarding `CCOC(=O)C[C@H]1[C@H](OC(=O)c2ccccc2-c2ccccc2)[C@@H](NC(=O)c2ccc3ccccc3c2)c2cc(OCCCO)ccc2N1C(=O)Cc1ccc(OC)cc1`, the z-score is 0.619.

`COC(=O)[C@@]1(Cc2ccc(OC)cc2)[C@H]2c3cc(C(=O)N4CCCC4)n(Cc4ccc(Cl)c(C(F)(F)F)c4)c3C[C@H]2CN1C(=O)c1ccccc1`: the z-score was 0.237.

As for `CCCC[C@H]1C[C@@H]1[C@@H]1N(C(C)=O)[C@H](c2cccc(OC)c2)CC12CC2`, the z-score is 0.824.

`COc1ccc(CCNC(=O)[C@@H]2c3ccccc3C(=O)N(Cc3ccccc3OC)[C@H]2c2ccc(CO)cc2)cc1`: the z-score is -0.0742.

Turning to `O=C1C=C(c2ccccc2)C(=O)C2=C1CC([C@H]1Oc3ccccc3S(=O)(=O)N3CCC[C@@H]13)=CC2`, the z-score was 0.497.

On to `COCCOC(=O)N1C(=O)[C@@]2(c3cc(C#Cc4ccc(OC)cc4)ccc31)[C@H](c1ccc(OCCO)cc1)N1[C@H](c3ccccc3)[C@H](c3ccccc3)OC(=O)[C@H]1[C@@H]2C(=O)NC[C@H](O)c1ccccc1`, for which the z-score is -0.367.
